Potency data for 24 compounds are collected here from PubChem BioAssay (Tox21).

Assay [1] in a line: A CellTox Green Cytotoxicity Assay to monitor cytotoxicity in HEK293 cells - 32 hour (AID 1224881). Also: nearly all actives have a fitted effect of over 40% in size. The procedure, abridged:
(§1)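 HEK293 cells premixed with CellTox Green dye were seeded at 600 cells/well and left 5 h at 37 C/5% CO2 before pin transfer of 23 nL compound in DMSO. Fluorescence from dye bound to dead-cell DNA was read during 40 h treatment.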

Assay [2] can be described thus: A CellTox Green Cytotoxicity Assay to monitor cytotoxicity in HepG2 cells - 0 hour (AID 1224882). Also: nearly all actives have a fitted effect of over 35% in size. Summed up:
(§2)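 HepG2 cells were seeded together with the CellTox Green dye at 600 cells/well, left 5 h at 37 C/5% CO2, then given compounds in DMSO. Fluorescence from dye bound to dead-cell DNA was read repeatedly over 40 h of treatment at 37 C.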

A short description of assay [3]: A CellTox Green Cytotoxicity Assay to monitor cytotoxicity in HepG2 cells - 32 hour (AID 1224883). Also: nearly all actives have a fitted effect of over 50% in size. Summed up:
as §2

Assay [4] can be described thus: A CellTox Green Cytotoxicity Assay to monitor cytotoxicity in HEK293 cells - 8 hour (AID 1224884). Also: nearly all actives have a fitted effect of over 35% in size. Summed up: as §1
The nature of assay [5]: qHTS RealTime-Glo MT Cell Viability Assay in HEK293 cells - 24 hour (AID 1224886). Also: nearly all actives have a fitted effect of over 50% in size. The procedure, abridged:
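Tox21 10K qHTS, HEK293, 600 cells/well, RealTime-Glo reagent co-dispensed with cells; 5 h preincubation, compound by pintool, 37 C, luminescence at 0–40 h.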

A short description of assay [6]: qHTS RealTime-Glo MT Cell Viability Assay in HEK293 cells - 8 hour (AID 1224887). Also: nearly all actives have a fitted effect of over 50% in size. The procedure, abridged:
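HEK293 cells mixed with RealTime-Glo reagents (NanoLuc plus cell-permeant prosubstrate) at 600 cells/well, preincubated 5 h at 37 C/5% CO2, then given 23 nL compound in DMSO. Nonlytic luminescence from viable cells was read at 0, 8, 16, 24, 32 and 40 h.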
A general note: qHTS replaces the single test concentration by a dilution series.

The nature of assay [7]: A CellTox Green Cytotoxicity Assay to monitor cytotoxicity in HEK293 cells - 16 hour (AID 1224888). Also: nearly all actives have a fitted effect of over 35% in size. The procedure, abridged:
as §1

A short description of assay [8]: qHTS RealTime-Glo MT Cell Viability Assay in HepG2 cells - 0 hour (AID 1224889). Also: nearly all actives have a fitted effect of over 50% in size. The procedure, abridged:
(§3)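 Cells + NanoLuc/prosubstrate dispensed (600 cells/well) → 5 h at 37 C/5% CO2 → compounds in DMSO transferred → 40 h incubation at 37 C, luminescence read at 0, 8, 16, 24, 32, 40 h.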

A short description of assay [9]: A CellTox Green Cytotoxicity Assay to monitor cytotoxicity in HepG2 cells - 8 hour (AID 1224890). Also: nearly all actives have a fitted effect of over 45% in size. Summed up: as §2
A short description of assay [10]: qHTS RealTime-Glo MT Cell Viability Assay in HepG2 cells - 16 hour (AID 1224885). Also: nearly all actives have a fitted effect of over 50% in size. The procedure, abridged:
as §3

Each structure is given as a SMILES string. Where “and” joins values, the source holds several entries; their conditions need not be identical. Equal entries are not always repeated. Records with an inconclusive call do not appear. More than one record can exist for a structure, and the calls need not agree. Calls of active or inactive are those of the source. Calls follow the shape of the dose curve; as a rule, active = well fitted curve in the direction sought with a large enough effect in the repeat runs; inconclusive = weak or mixed curves; inactive = no such curve, though single readings can be large; an effect the other way counts as inactive or inconclusive.
Potency is read from the fitted curve at half-maximal effect.

Consider `CN(C)c1ccccc1`, for which the Potency entry in [1], in assay [2], in assay [3], in [4], in assay [5] and in assay [6] was “inactive” in each case. The Potency entry in [7], in assay [8] and in [9] was “inactive” throughout.
For `COP(=O)(NC(C)=O)SC` (centres undefined), the Potency result in assay [1], in [2], in [3], in [4], in assay [5] and in assay [6] was “inactive” each time. For the same compound, the Potency entry in assay [7], in assay [8] and in assay [9] was “inactive” throughout.
As to `CCCCOCC1CO1` (centres undefined), the Potency entry in assay [1] was “inactive and 19.5 µM (active)”; in assay [2], “inactive and 38.9 µM (active)”; in assay [3], “inactive and 43.6 µM (active)”; in assay [4], “inactive and 24.5 µM (active)”; in assay [9], “inactive and 43.6 µM (active)”. For the same compound, the Potency result in assay [10], in [5], in assay [6] and in assay [8] was “inactive” each time.
`c1ccc(C2CO2)cc1` (centres undefined): the Potency result in [1], in assay [2], in assay [3], in assay [10], in [5] and in assay [6] was “inactive” throughout. In addition, the Potency result in [7], in assay [8] and in assay [9] was “inactive” in each case.
`[CH3][Sn]([Cl])([Cl])[Cl]`: the Potency result in assay [1], in assay [2], in assay [3], in [4], in assay [5] and in assay [6] was “inactive” each time. In addition, the Potency result in assay [7], in assay [8] and in assay [9] was “inactive” in each case.
Regarding `CC1(C)C(C(=O)OC(C#N)c2cccc(Oc3ccccc3)c2)C1(C)C` (centres undefined), the Potency result in assay [1], in [2], in assay [3], in assay [4], in assay [5] and in [6] was “inactive” throughout. Also, the Potency entry in [7], in assay [8] and in [9] was “inactive” each time.
Consider `CCC[CH2][Sn]([Cl])([Cl])[CH2]CCC`, for which the Potency is 442 nM (active) and 1.38 µM (active) in assay [1]; 351 nM (active) and 490 nM (active) in assay [3]; “inactive and 49 µM (active)” in assay [4]; 111 nM (active) and 138 nM (active) in assay [5]; 111 nM (active) in assay [6]; 786 nM (active) and 24.5 µM (active) in assay [7]. The Potency in assay [9] was 14 µM (active) and 13.8 µM (active). In addition, the Potency entry in assay [2] and in assay [8] was “inactive” each time.
Regarding `ClCc1ccccn1`, the Potency result in assay [1], in assay [2], in [3], in [4], in assay [10] and in [5] was “inactive” each time. The Potency entry in assay [6], in assay [7], in [8] and in [9] was “inactive” in each case.
For the compound `CCCCOC(=O)COC(=O)c1ccccc1C(=O)OCCCC`, the Potency result in assay [1], in assay [2], in assay [3], in assay [4], in [5] and in [6] was “inactive” throughout. The Potency entry in assay [7], in assay [8] and in [9] was “inactive” in each case.
In the case of `Cc1cccc(N=Nc2ccc(N(C)C)cc2)c1`, the Potency result in assay [1], in [2], in assay [3], in assay [4], in assay [10] and in assay [7] was “inactive” in each case. Also, the Potency result in assay [8] and in assay [9] was “inactive” in each case.
`C[C@]12CCC(=O)C=C1CC[C@@H]1[C@@H]2CC[C@@]2(C)[C@H]1CC[C@]2(C)O`: the Potency in assay [1] was 44 µM (active) and inactive; in [2] it was 19.7 µM (active) and inactive; in assay [3], 22.1 µM (active); in assay [4], 44 µM (active) and inactive; in [5], 19.7 µM (active); in [8] it was 14.3 µM (active) and 9.52 µM (active). The Potency in [9] was 22.1 µM (active) and inactive. The Potency result in assay [10] and in assay [6] was “inactive” throughout.
As to `CC(C)(c1ccccc1)c1ccc(O)c(C(C)(C)c2ccccc2)c1`, the Potency result in [2], in assay [4] and in assay [8] was “inactive” in each case. For the same compound, the Potency in assay [3] is 48.5 µM (active) and 43.6 µM (active); in assay [10] it was 54.4 µM (active) and 43.6 µM (active); in [5], 19.3 µM (active) and 30.9 µM (active); in assay [6], 21.7 µM (active) and 30.9 µM (active); in assay [7], 43.2 µM (active); in assay [9], 48.5 µM (active) and 49 µM (active).
Consider `N#Cc1cccnc1`, for which the Potency entry in [2], in assay [3], in assay [4], in [5], in assay [6] and in assay [7] was “inactive” each time. Also, the Potency entry in assay [8] and in assay [9] was “inactive” throughout.
Regarding `ClC(Cl)(Cl)c1ccccc1`, the Potency entry in assay [2], in assay [3], in [4], in [10], in assay [5] and in assay [6] was “inactive” in each case. Besides, the Potency entry in [7], in assay [8] and in [9] was “inactive” throughout.
For the compound `CCC/C=N/O`, the Potency result in assay [2], in assay [3], in [4], in assay [10], in [5] and in [6] was “inactive” throughout. The Potency entry in assay [7], in assay [8] and in [9] was “inactive” in each case.
As to `C=C(C)C#N`, the Potency result in assay [2], in assay [3], in [4], in [6], in assay [7] and in assay [8] was “inactive” in each case. Besides, the Potency entry in assay [9] was “inactive”. In addition, in assay [5], the Potency entry is “inactive and 13.8 µM (active)”.
As to `CCOP(=S)(OCC)SCn1c(=O)oc2cc(Cl)ccc21`, the Potency result in [2], in [3], in assay [4], in [10], in [7] and in [8] was “inactive” in each case. Moreover, the Potency result in [9] was “inactive”. Further, the Potency in assay [5] was 26.3 µM (active) and 21.9 µM (active); in assay [6], 26.3 µM (active) and 15.5 µM (active).
On to `ClC(Cl)=C(Cl)C(Cl)=C(Cl)Cl`, for which the Potency entry in [2], in [3], in assay [4], in assay [10], in [5] and in assay [6] was “inactive” in each case. In addition, the Potency entry in [7], in assay [8] and in [9] was “inactive” in each case.
For `CC1=C(C(=O)Nc2ccccc2)SCCO1`, the Potency entry in assay [2], in [3], in assay [4], in [10], in [5] and in assay [6] was “inactive” throughout. In addition, the Potency result in [7], in assay [8] and in [9] was “inactive” throughout.
As to `C[N+](C)(C)CC(=O)[O-]`, the Potency entry in assay [2], in assay [3], in assay [4], in [5], in assay [6] and in assay [7] was “inactive” each time. Also, the Potency entry in [8] and in [9] was “inactive” each time.
Regarding `CCCCCCCCCCCCCl`, the Potency result was “inactive and 19.5 µM (active)” in assay [2]; “inactive and 12.3 µM (active)” in assay [3]; “inactive and 19.5 µM (active)” in assay [4]; “inactive and 12.3 µM (active)” in [9]. Besides, the Potency entry in assay [5], in assay [6] and in [8] was “inactive” in each case.
As to `Clc1ccccc1-c1nnc(-c2ccccc2Cl)nn1`, the Potency result in assay [2], in assay [3], in [4], in assay [5], in assay [6] and in assay [7] was “inactive” in each case. The Potency entry in [8] and in assay [9] was “inactive” throughout.
On to `CC1(C)Cc2cccc(O)c2O1`, for which the Potency entry in assay [2], in [3], in assay [4], in [10], in assay [5] and in assay [6] was “inactive” throughout. In addition, the Potency result in [7], in assay [8] and in assay [9] was “inactive” each time.
In the case of `CCOC(=O)c1ccccc1N`, the Potency entry in assay [2] is “inactive and 43.6 µM (active)”; in [3] it was “inactive and 54.9 µM (active)”; in assay [4], “inactive and 43.6 µM (active)”; in assay [9], “inactive and 49 µM (active)”. Also, the Potency entry in assay [5], in [6], in assay [7] and in [8] was “inactive” in each case.
